Source: PubChem BioAssay
This is a sample that favours compounds with a hit; in the whole collection about 2.3% have one here.
U2OS ROS induce = inducers of reactive oxygen species in cancer cells; U2OS ROS induction, H2DCF-DA fluorescence; ROS induction (% of piperlongumine), % at 10 µM; 46,000 compounds, 2% hits; in the data active = ROS induction above about 79%, passing the limit was not always enough; inconclusive = no clear call, values can overlap the other calls
YB-1 expr inh = YB-1 expression inhibition. U2OS, qRT-PCR YB-1 vs CDIP delta delta Cp, 16 h; hits give high values; zero = DMSO, each unit about twofold. delta delta Cp (YB-1 minus CDIP) (concentration not given with the values). 30,000 compounds, 0.37% hits. AID 434959;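 active = delta delta Cp rounded down to an integer at or above 3, about 3 SD of DMSO wells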;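 note: higher means less YB-1 transcript or more CDIP transcript relative to DMSO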
Hits are given with their value; – = inactive; ? = inconclusive; · = no result shown.

SMILES	U2OS ROS induce	YB-1 expr inh
Cc1oc(S(=O)(=O)N2CCCC2)cc1C(=O)NCCN1CCNC1=O	–	·
COCCOC(=O)N1C(=O)[C@@]2(c3ccccc31)[C@H](C(N)=O)[C@H]1C(=O)O[C@H](c3ccccc3)[C@H](c3ccccc3)N1[C@@H]2c1ccc(OCCO)cc1	123.9	–
CCCCS(=O)(=O)/C=C/C1C2C=CC(C2)C1S(=O)(=O)CCCC (configuration not stated)	–	·
COc1ccc(CCNC(=O)CSc2nc3c(sc4ccccc43)c(=O)n2CCO)cc1OC	–	·
C[C@@H]1CN([C@@H](C)CO)C(=O)c2cc(NC(=O)Cc3ccccc3)ccc2O[C@H]1CN(C)Cc1ccccc1	–	–
Cc1ccc(-c2nnc(-n3cnc4cc(C)c(C)cc43)c3ccccc23)cc1	–	3.8
C[C@H](CO)N1C[C@H](C)[C@H](CN(C)S(=O)(=O)c2ccccc2)Oc2c(NC(=O)c3cnccn3)cccc2C1=O	–	–
O=C1CCCC2=C1C(c1ccccc1Cl)N=C(Nc1nc3ccccc3s1)N2 (configuration not stated)	178.2	–
Cc1[nH]c2ccccc2c1Sc1ccccc1	–	–
C[C@@H]1CCCCO[C@H](CN(C)Cc2ccc(C(F)(F)F)cc2)[C@@H](C)CN([C@H](C)CO)C(=O)c2cc(NC(=O)Nc3ccccc3)ccc2O1	137	–
O=C(COC(=O)c1c2c(nc3ccccc13)CCCC2)Nc1nc2ccccc2s1	–	·
Cc1ccc(S(=O)(=O)N(C)C[C@H]2Oc3ccc(NC(=O)Nc4c(C)noc4C)cc3CC(=O)N([C@@H](C)CO)C[C@H]2C)cc1	–	9.8
O=C(NCC(c1cccnc1)N1CCN(Cc2ccccc2)CC1)c1ccccc1 (configuration not stated)	–	·
CC(C)(C)NC(=O)c1ccc2c3c(onc13)-c1ccccc1C2=O	245.1	–
Cc1ccc2[nH]c(=O)c3cc(C(=O)N(C)c4cccc(Cl)c4)sc3c2c1	–	·
C[C@@H]1CN([C@H](C)CO)C(=O)c2cccc(NC(=O)Nc3ccc(F)cc3)c2O[C@H]1CN(C)S(C)(=O)=O	–	–
c1ccc(CN2CCOCCN(Cc3ccccc3)CCOCC2)cc1	–	–
O=c1ccc2ccc(Oc3nc(-c4cccnc4)nc4ccccc34)cc2o1	–	·
COc1ccc(NC(=O)N(C)C[C@H]2Oc3c(NC(=O)C4CC4)cccc3C(=O)N([C@@H](C)CO)C[C@H]2C)cc1	–	–
COc1ccc(C2CC(=O)c3c(O)cc(O[C@@H]4O[C@H](CO[C@@H]5O[C@@H](C)[C@H](O)[C@@H](O)[C@H]5O)[C@@H](O)[C@H](O)[C@H]4O)cc3O2)cc1 (some centres not stated)	–	–
CC1CCN(C(=O)Cn2cc(SCC(=O)N3CCc4ccccc43)c3ccccc32)CC1	–	·
Cc1cc(C(=O)Nc2cccc3c2O[C@H](CN(C)Cc2ccc(C(=O)Nc4ccccc4N)cc2)[C@@H](C)CN([C@H](C)CO)C3=O)n(C)n1	130	–
Cc1noc(C)c1NC(=O)Nc1ccc2c(c1)CC(=O)N([C@H](C)CO)C[C@@H](C)[C@H](CN(C)S(C)(=O)=O)O2	–	–
CC1=N/C(=C\c2sccc2C)C(=O)O1	94	–
Cc1cc(C(=O)Nc2cccc3c2O[C@H](CN(C)S(=O)(=O)c2cccs2)[C@H](C)CN([C@@H](C)CO)C3=O)n(C)n1	–	20
SMILES	U2OS ROS induce	YB-1 expr inh
CC(c1ccncc1)N(CCN(C)C)C(=S)Nc1cc(F)cc(F)c1 (configuration not stated)	–	·
C[C@H](CO)N1C[C@H](C)[C@H](CN(C)CC2CCCCC2)Oc2ccc(NC(=O)Nc3ccc(C(F)(F)F)cc3)cc2CC1=O	153	–
C[C@@H]1CCCCO[C@H](CN(C)C(=O)CCC(F)(F)F)[C@@H](C)CN([C@H](C)CO)C(=O)c2cc(N(C)C)ccc2O1	–	9.9
C[C@@H]1CCCCO[C@H](CN(C)C)[C@@H](C)CN([C@H](C)CO)C(=O)c2cc(NC(=O)Nc3ccc(C(F)(F)F)cc3)ccc2O1	–	–
CC1CCCCC1NS(=O)(=O)c1ccc(S(=O)(=O)N2CCN(c3ncccn3)CC2)cc1 (configuration not stated)	–	·
CCc1nc(-c2ccc(OC)cc2)cc2cc(OC)c(OC)cc12	109	–
COCCOC(=O)N1C(=O)[C@@]2(c3cc(C#CCCO)ccc31)[C@H](c1ccccc1OCCO)N1[C@H](c3ccccc3)[C@H](c3ccccc3)OC(=O)[C@H]1[C@@H]2C(=O)NC[C@H](O)c1ccccc1	–	–
CN(C)CCCn1cc(C2=C(c3c[nH]c4ccccc34)C(=O)NC2=O)c2ccccc21	81.0	–
COc1ccccc1-c1nn(CCC(=O)NCCc2ccc(Cl)cc2)c2nc(C)cc(C)c12	–	·
C[C@@H]1O[C@@H](OC[C@H]2O[C@@H](Oc3ccc(O)cc3)[C@H](O)[C@@H](OC(=O)c3ccc(O)cc3)[C@@H]2O)[C@H](O)[C@H](O)[C@H]1O	–	–
C[C@H]1CN([C@@H](C)CO)C(=O)c2cc(NC(=O)CCCN(C)C)ccc2O[C@@H]1CN(C)CC1CCCCC1	–	–
C[C@@H]1CCCCO[C@@H](CN(C)C(=O)Nc2ccccc2)[C@@H](C)CN([C@H](C)CO)C(=O)c2cc(NC(=O)c3ccncc3)ccc2O1	–	–
COc1ccc(NC(=O)Nc2cccc3c2O[C@H](CN(C)S(C)(=O)=O)[C@H](C)CN([C@@H](C)CO)C3=O)cc1	–	–
Cc1cc(C(=O)Nc2cccc3c2O[C@@H](CN(C)Cc2ccc(C(=O)Nc4ccccc4N)cc2)[C@H](C)CN([C@H](C)CO)C3=O)n(C)n1	–	–
C[C@@H]1CN([C@@H](C)CO)C(=O)c2cc(NC(=O)Cc3ccccc3)ccc2O[C@@H]1CN(C)Cc1ccccc1	–	–
O=C1CSc2ccc(C(=O)NCC3COc4ccccc4O3)cc2N1 (configuration not stated)	–	·
Cc1nc2cc(NC(=O)NCc3ccco3)ccc2n1C	100	·
CC(C)(C)C1=Nn2c(nnc2-c2ccccc2)SC1	–	·
CCCCn1nnc2c(=O)oc3ccccc3c21	187	·
Cc1noc(C)c1NC(=O)Nc1ccc2c(c1)CC(=O)N([C@@H](C)CO)C[C@@H](C)[C@@H](CN(C)S(=O)(=O)c1c(C)noc1C)O2	85	–
CCC1Oc2ccc(C)cc2N(CC(=O)NCCCN2CCN(c3ccccc3F)CC2)C1=O (configuration not stated)	–	·
C[C@@H]1CCCCO[C@H](CN(C)CC2CCCCC2)[C@@H](C)CN([C@H](C)CO)C(=O)c2cc(NC(=O)Nc3ccc(C(F)(F)F)cc3)ccc2O1	95	–
O=C(C1CCCN(Cc2ccco2)C1)N1CCCCCC1 (configuration not stated)	–	·
COc1ccc(Cc2nccc3cc(OC)c(OC)cc23)cc1OC	–	–
CC(C)(C)c1ccc2c(c1)NC(=O)CO2	–	·
